Compound activity: PubChem BioAssay, several laboratories
FXIIa mix inh: factor XIIa (human) inhibition, mixture screen; P00748; actives 0.2% (n = 62,000); inhibition, % at 5 µM; purified FXIIa, fluorogenic substrate, pooled mixtures; AID 684;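 further: 0% = enzyme without compound and 100% = no enzyme blank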
mHtt clearance: mutant huntingtin protein clearance; HeLa Exon1htt(103Q)mCFP, aggregate imaging; zero = plate's median compound well; inhibition, % at 1.5 µM; actives 0.42% (n = 47,000);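 active means inhibition of aggregate fluorescence above about 70%, also judged a hit by eye on the cell image, limit read from the data, passing the limit was not always enough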;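 further: cells exposed to compound for three days before fixation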
FXIa inh mix: blocks human factor XIa in pooled compound mixtures | inhibition, % at 5 µM | purified FXIa, fluorogenic substrate | actives 0.19% (n = 62,000);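 further: each value is inhibition by a whole ten-compound pool holding the compound; 0% = enzyme with no mixture and 100% = wells lacking enzyme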
WNV protease inh: WNV NS2B-NS3 proteinase inhibition; WNV NS2B-NS3 protease, fluorogenic substrate Ex360/Em465; active compounds read low; z-score (concentration not given with the values); actives 0.18% (n = 65,000); AID 577; in the data active means z-score below about -3
Cathepsin G inh: blocks human cathepsin G enzyme activity. P08311. inhibition, % at 5 µM (by protocol). actives 0.2% (n = 62,000). purified enzyme, AMC-tetrapeptide fluorescence, pooled mixtures;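 active means inhibition above 20% in each of the two mixture wells holding the compound; inactive means inhibition of 20% or less in either well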;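 further: 0% = enzyme control without mixture and 100% = blank lacking enzyme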
C1s block: human complement C1s inhibition; P09871; purified C1s, fluorogenic AMC substrate, pooled mixtures; mean inhibition % of two 10-compound mixtures (active compounds read high), % at 5 µM (by protocol); actives 0.16% (n = 62,000); AID 538;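 active means inhibition above 20% in each of the two 10-compound mixture wells holding the compound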;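 further: 0% = enzyme wells lacking compound mixture and 100% = no-enzyme blank wells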
Numbers without * were called inactive; · = no result shown. Most compounds without a hit are left out; they make up all but 0.75% or so of the library. Unless noted, no stated cut-off is given here; in the data, active means inhibition above about 20% (passing the limit was not always enough); inactive means the rest.

SMILES	FXIIa mix inh	mHtt clearance	FXIa inh mix	WNV protease inh	Cathepsin G inh	C1s block
CCOC(=O)C(C)On1c(SC(C)C(=O)OCC)nc2ccccc2c1=O (configuration not stated)	49*	·	12	1	1	-7
CC(C)(C)C(=O)NC1CCN(S(C)(=O)=O)CC1	·	40	·	·	·	·
CCCCCC(=O)Nc1ccc2oc(-c3cccnc3)nc2c1	·	71*	·	0.47	·	·
O=C(Nc1nc2n(n1)C(c1ccc(Cl)cc1)CC(c1ccc(Cl)cc1)N2)c1ccco1 (configuration not stated)	-1	-13	-9	0.76	-7	-38
Cc1n[nH]c(=O)nc1NCC1CCCO1 (configuration not stated)	5	76*	2	0.75	2	-6
Cn1c(=O)n(C)c2cc(C(=O)O)ccc21	7	·	6	-0.06	9	-8
Cc1ccc(SCC(=O)Nc2ccccc2C(=O)O)cc1	·	-2	·	·	·	·
O=C(NCc1ccccc1)N[C@@H](Cc1c[nH]c2ccccc12)C(=O)O	-13	·	-15	-0.28	0	-37
CCCCC(=O)Nc1ncc2c(n1)CC(C)(C)CC2=O	5	14	3	0.46	5	-41
Cc1ccc(-n2c(SCC(=O)Nc3ccc4c(c3)OCO4)nnc2-c2cccs2)cc1	-21	-77	5	1.2	0	-12
COc1ccccc1N1CCN(C(=O)c2cc(-c3cccc(Cl)c3)on2)CC1	4	-30	13	0.96	25	-10
O=C(NC1CCCCC1)c1nc2c(nnn2Cc2ccccc2Cl)c(=O)[nH]1	2	74*	1	-0.47	0	-3
O=C(/C=C\Nc1cccc(F)c1)c1ccc2c(c1)OCO2	-3	84*	4	1.8	-11	-47
CCc1nc(N)c(C#N)c(-c2cccn2C)c1C	·	·	·	-6.8*	·	·
CCC(=O)OC1=C2C(=Nc3c(c(=O)n(C)c(=O)n3C)C2c2ccccc2)c2ccccc21 (configuration not stated)	·	·	·	0.26	·	·
Cc1ccc(-n2c(SCC(=O)Nc3ccc4c(c3)OCCO4)nnc2-c2ccco2)cc1	2	72*	1	0.63	-1	2
O=C(c1cc2ccccc2oc1=O)N1CCN(c2ccc(N3CCOCC3)nn2)CC1	-18	35	-2	-4*	-4	-4
CC(C)COP(=O)(c1ccc(N(C)C)cc1)C(O)c1ccccn1 (configuration not stated)	48*	-18	7	0.09	9	12
O=C(Oc1ccc(-n2cnnn2)cc1)c1ccco1	3	·	7	0.27	11	31*
O=C1CC(N2CCOCC2)C(=O)N1Cc1ccc(N2CCCC2=O)cc1 (configuration not stated)	2	1	6	-3.2*	4	4
CCOC(=O)N1CCN(C(=O)CSc2cc(C)nc3c(-c4ccccc4OC)c(C)nn23)CC1	0	14	4	0.57	0	-4
O=C(COC(=O)c1cnccn1)c1ccc(OC(=O)c2ccccc2)cc1	-10	10	12	-0.78	9	26*
c1ccc2c(CCNc3ncnc4nc[nH]c34)cccc2c1	·	-22	·	·	·	·
COc1ccc(C2CC(c3ccc(Cl)cc3)Nc3nc(NC(=O)c4ccco4)nn32)cc1 (configuration not stated)	3	75*	-6	-0.13	5	-52
COc1ccc(N2C(=O)C3CCCN3C2c2ccccc2)cc1Cl (configuration not stated)	2	·	3	0.65	-9	-33
SMILES	FXIIa mix inh	mHtt clearance	FXIa inh mix	WNV protease inh	Cathepsin G inh	C1s block
CCN(CC)CC(=O)Nc1cc(C)c2c(=O)oc3ccccc3c2n1	-13	·	-1	1.1	-6	-49
CCCCC(=O)C1=C(N2CCCC2)CC(C)(C)CC1=O	·	72*	·	·	·	·
O=C(NC1CC1)c1nc2c(nnn2Cc2ccccc2Cl)c(=O)[nH]1	·	-34	·	·	·	·
CC1(C)Oc2ccc3ccc(=O)oc3c2C(N2CCCCC2)C1O (configuration not stated)	20*	23	4	0.27	12	11
Cc1cccn2c(=O)c3cc(C(=O)N4CCN(c5ccccc5)CC4)n(C)c3nc12	-6	·	-4	0.57	-14	-32
COc1ccc2[nH]c(=O)c(CN(Cc3nnnn3Cc3ccc(F)cc3)CC3CCCO3)cc2c1 (configuration not stated)	21*	31	6	2	-5	-20
O=C1CCc2nc3sc4c(c3c(=O)n2N1)CCCC4	6	84*	5	0.82	0	1
